Reference: PMC5540273 (PLoS ONE, 2017)

System: NEK4
Conditions: concentration: 1 μM, replicates: in singlicate; n = 1
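Note: KINOMEscan kinase panel screen.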

Row | SMILES | %Inh [%]
1 | CCCCc1nn2ncccc2c1-c1ccnc(Nc2ccc(N3CCN(C)CC3)cc2)n1 [GW684941] | 14
2 | Cc1ccc(S(=O)(=O)Nc2ccc(Nc3nccc(Nc4cccc5[nH]ncc45)n3)cc2)cc1 [GSK581271] | 20
3 | CN(C)Cc1ccc(-c2ccc3c(Nc4ccc(Oc5ccccn5)cc4)ccnc3c2)o1 [GW567148] | 21
4 | Cc1cccc(Nc2nc(N[C@H]3CCNC3)ncc2C(N)=O)c1.Cl [GSK2197149] | 27
5 | Cc1ccc(C(=O)N2CC[C@@H](O)C2)cc1-n1c(C)cc(OCc2ccc(F)cc2F)c(Br)c1=O | 0
6 | O=C(O)C(F)(F)F.O=C(O)C(F)(F)F.O=c1[nH]ccc2nc(N[C@@H]3CCCNC3)nc(Nc3ccc(S(=O)(=O)N4CCOCC4)cc3)c12 [GSK2177277] | 96.1
7 | Cc1ccc(C)c(NC(=O)NC2CCN(c3ccnc(Nc4ccc(F)cc4)n3)C2)c1 (centres unmarked) [GSK1379720] | 27
8 | Cc1cccc(NC(=O)Nc2ccc(Oc3ncnc4ccn(C)c34)cc2)c1 | 0
9 | COc1ccc(-c2coc3ccc(-c4nnc(SCc5ccc(OC)c(C(F)(F)F)c5)o4)cc23)cc1 | 2
10 | CC(C)c1nc(-c2cccc(NS(=O)(=O)c3c(F)cccc3F)c2F)c(-c2ccnc(Nc3ccc(N4CCOCC4)nc3)n2)s1 [GSK2008607] | 51
11 | O=C(Nc1cccc(-c2nn3ncccc3c2-c2ccnc(Nc3ccccc3)n2)c1)c1c(F)cccc1F [GSK198271] | 4
12 | O=c1[nH]cc(-c2ccc(N3CCOCC3)cc2)c2sc(-c3cn[nH]c3)cc12 [GSK2276055] | 0
13 | COC(=O)Nc1nc2cc(Oc3ccc(NC(=O)Nc4cc(C(F)(F)F)ccc4F)cn3)ccc2[nH]1.Cl.Cl [GW681170] | 0
14 | Cl.Cl.NCC(NCc1ccc(-c2ccnc3[nH]ccc23)s1)c1ccccc1 (centres unmarked) [GSK1321565] | 0
15 | CCS(=O)(=O)c1ccc(OC)c(Nc2nccc(-c3c(-c4cccc(NC(=O)c5c(F)cccc5F)c4)nn4ncccc34)n2)c1 [GSK326180] | 6
16 | COc1cccc(-c2ccc3c(NC(=O)C4CC4)n[nH]c3n2)c1 [SB-710903] | 0

Row | SMILES | %Inh [%]
17 | CSc1cccc2c(-c3ccncn3)c(-c3ccc(F)cc3)nn12 [GW514786] | 15
18 | COc1cc2c(cc1OCCN1CCNCC1)ncc1c3ccc(C#N)cc3[nH]c21 | 100
19 | Cn1cc(-c2ccc3c(c2)CCN3C(=O)Cc2cccc(F)c2)c2c(N)ncnc21 [GSK2603358] | 22
20 | C[C@@H](Oc1cc(-n2cnc3cc(-c4ccnc(NCCS(C)(=O)=O)c4)ccc32)sc1C(N)=O)c1ccccc1Cl [GSK907232] | 0
21 | COc1cccc(C(=O)Nc2cccc(Oc3ccc4nc(NC(=O)C5CC5)cn4n3)c2)c1 | 0
22 | Cl.c1ccc(-c2ccc3c(Nc4ccc5[nH]ncc5c4)ccnc3c2)nc1 [GW440137] | 0
23 | Cn1cc(-c2[nH]c3cc(NC(=O)[C@H](N)C4CCCCC4)cc4c3c2C=NNC4=O)cn1 | 0
24 | CCn1c(-c2nonc2N)nc2c(C#CC(C)(C)O)ncc(OCCCCN)c21.O=C(O)C(F)(F)F.O=C(O)C(F)(F)F [GSK507274] | 34
25 | CN(C)S(=O)(=O)c1cc(-c2ccc3nccc(-c4cccc(S(N)(=O)=O)c4)c3c2)cnc1N [GSK1669921] | 10
26 | CCn1c(-c2nonc2N)nc2c(C#CC(C)(C)O)nc(OC[C@H](N)c3ccccc3)cc21 [GSK943949] | 0
27 | Cl.c1ccc(-c2ccc3c(Nc4ccc5[nH]ccc5c4)ccnc3c2)nc1 [GW440138] | 0
28 | Nc1n[nH]c2cnc(-c3ccccc3)cc12 [SB-642124] | 12
29 | O=C(Nc1n[nH]c2cc(-c3ccoc3)ccc12)C1CC1 [SB-738481] | 1
30 | FC(F)(F)c1ccc(/C=C/c2cncnc2Nc2ccc3[nH]c(Cc4ccccc4)nc3c2)cc1 [GW709199] | 0
31 | CC(C)(C)c1ccc2nccc(Nc3cccc(O)c3)c2c1 [GW856795] | 0
32 | COc1cc(Nc2nccc(-c3c(-c4cccc(NC(=O)c5c(F)cccc5F)c4)nn4ccccc34)n2)cc(OC)c1OC [GSK323521] | 34
